Bioassay records (PubChem)
VACV mCherry inh – vaccinia inhibition (mCherry reporter) | Vaccinia virus mCherry reporter infection, fluorescence | Potency, µM (top dose mostly 36.5 µM), for the others: top-dose activity change, negative = inhibition, usual class: inhibitors | actives 0.63% (n = 310,000); calls by dose curve; tested in A549 cells; also: potency is read from the fitted curve at half-maximal effect; nearly all actives have a fitted effect of over 35% in size
HCMV antiviral – blocks human cytomegalovirus replication; actives 4.5% (n = 410,000); activity change, negative = inhibition, % at 57.5 µM; HFF cells, HCMV-luciferase reporter, 72 h; active compounds read low; in the data active = activity change below about -60%; inconclusive = no clear call, values can overlap the other calls; inactive = above about -39%
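After 16 h attachment at 37C, HFF cells received test compound and HCMV-luciferase (1 PFU/cell); reporter luminescence read 72 h later, data normalized against buffer-only and known inhibitor Salinomycin.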
FMDV antiviral – blocks foot and mouth disease virus. FMDV antiviral cell-based qHTS. Potency, µM (highest dose often 57.9 µM), without a hit: top-dose activity change, negative = inhibition, usual class: inhibitors. actives 1.2% (n = 410,000); calls by dose curve; tested in HEK293T cells; also: read-out not given here; potency is read from the fitted curve at half-maximal effect; nearly all actives have a fitted effect of over 45% in size
LASV entry inh – Lassa virus entry inhibition; Lassa virus pseudotype entry inhibition, cell reporter; Potency, µM (highest dose often 37.9 µM), without a hit: at the top dose activity change, negative = inhibition, most hits filed as inhibitors; actives 1.2% (n = 300,000); calls by dose curve; tested in HEK293 cells; also: potency is read from the fitted curve at half-maximal effect; nearly all actives have a fitted effect of over 50% in size
Vaccinia Venus – inhibitors of vaccinia virus (Venus reporter) | actives 0.46% (n = 330,000) | Potency, µM (highest dose often 36.5 µM), for inactives: at the top dose activity change, negative = inhibition, usual class: inhibitors | Vaccinia virus Venus reporter expression, fluorescence; calls by dose curve; tested in A549 cells; also: potency is read from the fitted curve at half-maximal effect; nearly all actives have a fitted effect of over 30% in size
MARV entry inh – Marburg virus entry inhibition. Marburg virus pseudotyped entry inhibition, cell reporter. actives 1.8% (n = 300,000). Potency, µM (highest dose often 37.8 µM), for inactives: top-dose activity change, negative = inhibition, hits mostly inhibitors; calls by dose curve; tested in HEK293 cells; also: potency is read from the fitted curve at half-maximal effect
An asterisk follows results filed as active; i = inactive; ? = inconclusive; · = no result given; + = active, no number; [ ] = another dose, or the depositor's remark. An excerpt weighted towards active compounds, which were near 6.5% of everything screened. % is scaled to controls: 0 for no effect and ±100 for the full control effect.

SMILES	VACV mCherry inh	HCMV antiviral	FMDV antiviral	LASV entry inh	Vaccinia Venus	MARV entry inh
Cc1cccc(N2CN=c3s/c(=C/c4ccncc4)c(=O)n3C2)c1	·	·	·	·	·	-1.4%
O=C(CSc1ccccc1C(=O)NCc1ccccc1)NC12CC3CC(CC(C3)C1)C2	?	-32.1	?	10µM*	?	?
COc1ccc2c(c1)CCc1cnc(-n3ncc(C(=O)NCc4cc(C)no4)c3C3CC3)nc1-2	?	·	13.6%	·	-17.7%	·
CCOC(=O)c1cc(NC(=O)c2ccccc2)c(=O)n2c1oc1ccccc12	10µM*	-71.1*	-10.9%	·	7.94µM*	·
Cc1cc(C(=O)CN2C(=O)c3ccccc3S2(=O)=O)c(C)n1CC1CCCO1 (stereo unspecified)	-5.6%	-100.1*	0.282µM*	0.461µM*	-6.5%	0.58µM*
O=c1cccc2n1Cc1cc3ccccc3nc1-2	-11.7%	103.1	74.8%	?	-8.6%	1.4%
O=C(Nc1ccc(N2CCN(C(=O)c3ccccc3)CC2)c(Cl)c1)c1ccc(Br)o1	·	-67.5*	-26.9%	20.6µM*	·	?
CCN(CC)CCN1C(=O)c2cccc3cc(N)cc(c23)C1=O	?	-98.6*	?	-23.7%	?	10µM*
CCN(C(=O)CCS(=O)(=O)c1cccc2nonc12)c1ccc(C)c(C)c1	-12.5%	-18.7	12.9%	-7.3%	-19.8%	?
CC(C)CC(=O)NC(c1cccs1)c1ccc2cccnc2c1O (stereo unspecified)	6.31µM*	·	8.0%	?	?	10µM*
OC1(c2cccnc2)CCN(Cc2ccc3c(c2)CN(Cc2ccc4nsnc4c2)CCO3)CC1	-24.9%	·	?	·	-20.8%	·
CCC(=O)NC(c1cccs1)c1ccc2cccnc2c1O (stereo unspecified)	?	-100.8*	4.0%	·	?	·
C[C@H](CO)N1C[C@H](C)[C@@H](CN(C)S(=O)(=O)c2ccc(F)cc2)Oc2ccc(NC(=O)Nc3ccccc3)cc2C1=O	-6.8%	-8.7	0.0%	·	-19.3%	·
COc1ccc(/C=C(/C(=O)c2ccc(Cl)cc2Cl)n2cncn2)cc1	·	-15.9	?	10.9%	·	-2.4%
Cc1ccc(CN2CCOc3ccc(CN4CCC(Oc5cccnc5)CC4)cc3C2)o1	-10.1%	·	-16.3%	·	-7.7%	·
COc1ccc(NC(=O)C2Cc3c(-c4ccccc4Oc4ccccc4)ccnc3O2)cc1OC (stereo unspecified)	-12.9%	-75.9*	25.1µM*	·	-26.2%	·
C/C(=N\NC(=O)Cc1ccc(Cl)cc1)c1ccccc1O	?	-67.2*	15.2%	-18.8%[46.1 µM]	-3.8%	?
COc1cc(OC)c(-c2nnc3n(CCc4ccccc4)c(=O)c4ccccc4n23)cc1OC	·	7.1	·	·	·	·
COc1ccccc1C(=O)NCc1ccccc1	·	-26.4	60.8%	0.6%	·	11.1%
O=C(Nc1ccc2c(c1)OCO2)c1ccc(Cl)cc1Cl	-14.1%	108.2	-7.8%	?	-19.2%	6.31µM*
CC(=O)Nc1cc(OC(C)=O)c2nonc2c1OC(C)=O	7.94µM*	-103.6*	?	?	7.94µM*	?
Cc1cc(C)c(S(=O)(=O)N2CCCCC2CCNC(=O)C(=O)NC2CC2)c(C)c1 (stereo unspecified)	?	·	-16.2%	0.891µM*	24.1%	?
CCn1nc(C(=O)NCC(c2cccs2)N2CCOCC2)c2ccccc2c1=O (stereo unspecified)	-10.7%	-27.9	0.0%	?	-19.9%	-9.4%
O=S(=O)(Nc1cc(Sc2ncn[nH]2)c(O)c2ccccc12)c1ccccc1	6.31µM*	-98.8*	25.1µM*	?	2.51µM*	?
CCCCSCCCNC(=O)CN1C(=O)COc2ccc(S(=O)(=O)N3CCCC3)cc21	-16.8%	-9.9	-25.0%	1.8%[46.1 µM]	-11.4%	15.1%[46.1 µM]
SMILES	VACV mCherry inh	HCMV antiviral	FMDV antiviral	LASV entry inh	Vaccinia Venus	MARV entry inh
CCC(Sc1nnc(-c2ccc(C)c(Cl)c2)n1CC)C(=O)Nc1nccs1 (stereo unspecified)	·	?	22.4µM*	?	·	?
COc1ccc(-c2nnc3n(CCc4ccccc4)c(=O)c4ccccc4n23)c(OC)c1	-10.7%	72.4	28.2µM*	?	-3.3%	10µM*
CCCOC(=O)c1ccc(Oc2c(-c3ccc(OC)cc3O)n[nH]c2C)cc1	i[1.46 µM]	31.4	-0.9%	11.2µM*	?	-15.5%
Cc1cccc(N2CCN(c3ncnc4onc(C)c34)CC2C)c1 (stereo unspecified)	-10.4%[7.34 µM]	-99.6*	3.16µM*	?	-13.0%[7.34 µM]	·
COc1ccc(CN2CCC(n3nccc3NC(=O)c3cccc(F)c3)CC2)cc1O	i	-87.4*	3.0%	18.3%	-10.9%	8.3%
O=C(CN1CCN(Cc2ccccc2)CC1)N/N=C/c1ccc(Br)s1	-19.3%	-107.4*	-13.7%	?	-13.4%	?
CNC(=S)N/N=C1\C(=O)c2cccc3cccc1c23	i	-106.4*	2.5%	-24.2%	-14.1%	-5.1%
COc1ccc(COC(=O)N/N=C2\C[C@@H](O)[C@@H](O)[C@@H]3[C@@H]4C(=O)N(c5cccc(Oc6ccccc6)c5)C(=O)[C@@H]4CC[C@@H]23)cc1	·	·	·	·	·	9.0%[14.2 µM]
Cc1cccc(CNC(=O)c2sc3ncnc(N(C)C4CCCCC4)c3c2C)c1	-6.8%	-23.1	-28.1%	-28.9%[46.1 µM]	-11.3%	·
COc1ccc2c(c1)C(=O)[C@H](OC(=O)Nc1ccc(OC(F)F)cc1)[C@@H](c1ccc(OC)c(Br)c1)O2	·	·	·	·	·	4.2%[14.2 µM]
O=C(CCN1C(=O)/C(=C\c2ccc(F)cc2)SC1=S)Nc1ccc(O)cc1	0.5%	-15.9	-4.1%	-27.9%	12.0%	-1.7%
COc1cccc(N/C=C/C(=O)c2ccc(C)cc2)c1	·	61.7	-16.5%	·	·	·
COc1ccc(-c2nc3ccc(Br)cn3c2Cc2cccc(Cl)c2)cc1OC	15.1%	?	-15.3%	·	4.9%	·
Cc1ccc(S(=O)(=O)N2CCOCC2)cc1C(=O)OCC(=O)Nc1ccc2c(c1)OCO2	-6.7%	19.4	-10.5%	10.6%	-5.1%	-2.4%
Cc1ccccc1NC1=C(Cl)C(=O)OC1NC(=O)c1ccccc1 (stereo unspecified)	i	-82.3*	·	14.7%	-4.0%	21.0%
Cc1ccnc(Nc2nc(-c3c(C)nc4sccn34)cs2)c1	·	-75.7*	?	-14.1%	·	-29.2%
CC(=Cc1ccccc1)C(=O)c1ccccc1	i	-26.0	-9.2%	·	-5.7%	·
CC(C)(C)n1nnnc1C(c1ccccc1)N1CCN(C/C=C/c2ccccc2)CC1 (stereo unspecified)	i	7.6	-5.7%	·	-5.1%	·
COc1ccc(Cn2c(C(=O)O)c(CNCc3ccccc3F)c3ccc(OC)cc32)cc1	-11.3%	-76.2*	16.1%	?	-7.2%	·
CCC(=O)N[C@@H]1c2ccccc2C2(CCN(Cc3ccccn3)CC2)[C@H]1OC	i	·	-14.5%	·	-8.6%	·
CC(C)[C@H](NC(=O)OC(C)(C)C)C(=O)N1CCC(C(=O)N[C@@H](C)C(=O)Nc2ccc(F)cc2)CC1	·	-29.8	-15.1%	·	·	·
Brc1ccc2nc(-c3ccc(CN4CCC5(CC4)CNc4ccccc45)cc3)c(-c3ccccc3)nc2c1	·	-12.4	·	·	·	·
COc1ccc(NC(=O)c2c(C)oc3ccc(O)c(CN4CCOCC4)c23)cc1	-4.6%	12.8	-19.7%	-11.6%[46.1 µM]	-4.0%	?
Cc1ccc(NC(=O)c2ccc(F)c(S(=O)(=O)NCCc3ccccc3)c2)cc1F	?	-74.9*	2.5%	?	-26.1%	·
O=C1c2cccc3cc([N+](=O)[O-])cc(c23)C(=O)N1CCN1CCCC1	0.316µM*	-100.2*	-0.7%	?	?	3.98µM*
CCOC(=O)c1cccc(C2=CC(=O)C[C@H](c3ccc(OC)c(OC)c3)C2)c1	-13.4%	15.6	39.8µM*	·	-20.3%	·
